# In PubChem BioAssay (Tox21):
# Results filed as inconclusive are left out. Entries that show only a call come without a potency. Unmarked numbers belong to inactive results. Calls of active or inactive are those of the source. Unless noted, the call rests on the fitted dose curve; in most records, active means well fitted curve in the direction sought with a large enough effect in the repeat runs; inconclusive means weak or mixed curves; inactive means no such curve, though single readings can be large; an effect the other way counts as inactive or inconclusive.
# Legend:
# [1] = qHTS assay to identify small molecule agonists of the RXR signaling pathway - cell viability counter screen (AID 1159529); settings: RXR-alpha-bla HEK293T viability, CellTiter-Glo, 16 h; series mostly up to 76.8 µM; further: nearly all actives have a fitted effect of over 50% in size
# How it was run: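 Cell viability is measured by CellTiter-Glo luminescence, 30 min at room temperature, in wells already read for beta-lactamase. Engineered HEK 293T cells (RXR-alpha-UAS-bla) are dosed 16 hr at 37 C. Tetraoctyl ammonium bromide serves as positive control.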
# [2] = qHTS assay to identify small molecule antagonists of the retinoid acid receptor (RAR) signaling pathway - cell viability counter screen (AID 1159551); settings: C3RL4 cells viability, ATP luminescence (CellTiter-Glo), 6 h; series mostly up to 92.4 µM; further: nearly all actives have a fitted effect of over 35% in size
# How it was run: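 In this counter screen, the RARE-luciferase line C3RL4 was exposed for 6 h at 37 C and 5% CO2 to compounds with retinol at 1 uM final. Cellular ATP, read by luminescence, served as the viability measure.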
# [3] = qHTS assay to identify small molecule agonists of the retinoic acid receptor (RAR) signaling pathway (AID 1159553); settings: C3RL4 RARE luciferase reporter, agonist, 6 h; series mostly up to 73.3 µM
# How it was run: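 In this cell-based screen, 1,000 C3RL4 cells per well were cultured overnight, dosed with test chemicals in DMSO for 6 hr, and assessed for RARE luciferase luminescence.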
# [4] = qHTS assay to identify small molecule antagonists of the estrogen related receptor (ERR) signaling pathway from Tox21 library - cell viability counter screen (AID 1224834); settings: ERR reporter cells viability, CellTiter-Fluor, 17.5 h; series mostly up to 92.4 µM; further: nearly all actives have a fitted effect of over 30% in size; further: potency means the concentration at half of the fitted maximal effect
# How it was run: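 Counter screen run in ERR cells (2,000 cells/well): cells pre-incubated 6 h, then treated with compounds for 17.5 h at 37 C. Fluorescence was read 30 min after CellTiter-Fluor addition.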
# [5] = target: Luciferin 4-monooxygenase (Photinus pyralis) (UniProt P08659); test: qHTS assay to identify small molecule inhibitors of firefly luciferase (AID 1224835); further: nearly all actives have a fitted effect of over 25% in size; further: potency means the concentration at half of the fitted maximal effect; settings: purified P. pyralis luciferase, luminescence inhibition; series mostly up to 115 µM
# Chain of Luciferin 4-monooxygenase (Photinus pyralis) (P08659 whole entry, looked up): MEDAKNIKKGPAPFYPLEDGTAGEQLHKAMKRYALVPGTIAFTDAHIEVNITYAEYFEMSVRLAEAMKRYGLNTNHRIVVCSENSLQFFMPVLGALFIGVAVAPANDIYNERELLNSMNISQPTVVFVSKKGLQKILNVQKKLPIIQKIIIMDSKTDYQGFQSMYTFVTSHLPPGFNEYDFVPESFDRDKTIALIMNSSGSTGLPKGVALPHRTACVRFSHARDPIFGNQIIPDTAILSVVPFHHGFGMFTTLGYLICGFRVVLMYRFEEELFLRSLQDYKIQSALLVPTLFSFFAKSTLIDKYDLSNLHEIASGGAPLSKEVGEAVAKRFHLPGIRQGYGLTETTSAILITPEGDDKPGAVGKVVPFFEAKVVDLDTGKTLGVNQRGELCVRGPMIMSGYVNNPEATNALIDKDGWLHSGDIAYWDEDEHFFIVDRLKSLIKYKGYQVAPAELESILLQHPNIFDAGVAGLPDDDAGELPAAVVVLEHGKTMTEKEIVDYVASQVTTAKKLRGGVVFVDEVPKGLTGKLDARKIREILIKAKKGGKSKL
# How it was run: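 Inhibition of purified Photinus luciferase is measured by luminescence. Substrate levels (D-luciferin, ATP) sit at their KM values. Each compound is tested in a concentration series.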
# [6] = qHTS assay to identify small molecule agonists of the constitutive androstane receptor (CAR) signaling pathway - cell viability counter screen (AID 1224836); settings: HepG2-CYP2B6-hCAR viability, CellTiter-Fluor, 23 h, PK11195 added to every well; series mostly up to 92.4 µM; further: nearly all actives have a fitted effect of over 45% in size
# How it was run: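 Counter screen multiplexed with the CAR reporter readout: HepG2 cells co-transfected with hCAR and the CYP2B6-2.2kb construct receive a 15-concentration compound series and 0.75 uM PK11195 (final), then CellTiter-Fluor fluorescence is read after 23 h.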
# [7] = qHTS assay to identify small molecule antagonists of the constitutive androstane receptor (CAR) signaling pathway - cell viability counter screen (AID 1224837); settings: HepG2-CYP2B6-hCAR viability, CellTiter-Fluor, 23 h, co-treated with 50 nM CITCO; series mostly up to 92.4 µM; further: nearly all actives have a fitted effect of over 45% in size; further: potency means the concentration at half of the fitted maximal effect
# How it was run: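 CITCO at 50 nM final was added alongside compounds (15 concentrations) to double-stable hCAR/CYP2B6-2.2kb HepG2 cells. Following 23 hr at 37 C, cell viability was quantified by CellTiter-Fluor fluorescence intensity.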
# [8] = qHTS assay to identify small molecule antagonists of the estrogen related receptor signaling pathway with the pleiotropic PPARgamma coactivator (PGC) from Tox21 10K library - cell viability counter screen (AID 1224840; active means well fitted cell-killing curve with a large enough effect in the repeat runs, not every such curve was filed as active; further: nearly all actives have a fitted effect of over 40% in size); settings: PGC/ERR reporter cells viability, CellTiter-Fluor, 17.5 h; series mostly up to 92.4 µM
# How it was run: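 Readout: fluorescence intensity from CellTiter-Fluor after 30 min at 37 C/5% CO2. Preceded by 17.5 h treatment of PGC/ERR cells with DMSO-dissolved compounds, added 6 h post-seeding.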
# [9] = target: Thyrotropin receptor (Homo sapiens) (UniProt P16473); test: qHTS assay to identify small molecule agonists of the thyroid stimulating hormone receptor (TSHR) signaling pathway (AID 1224843; calls by dose curve; further: nearly all actives have a fitted effect of over 45% in size); settings: TSHR-HEK293 cells, cAMP HTRF, agonist mode, 30 min; series mostly up to 92.4 µM
# Chain of Thyrotropin receptor (Homo sapiens) (P16473 whole entry, looked up): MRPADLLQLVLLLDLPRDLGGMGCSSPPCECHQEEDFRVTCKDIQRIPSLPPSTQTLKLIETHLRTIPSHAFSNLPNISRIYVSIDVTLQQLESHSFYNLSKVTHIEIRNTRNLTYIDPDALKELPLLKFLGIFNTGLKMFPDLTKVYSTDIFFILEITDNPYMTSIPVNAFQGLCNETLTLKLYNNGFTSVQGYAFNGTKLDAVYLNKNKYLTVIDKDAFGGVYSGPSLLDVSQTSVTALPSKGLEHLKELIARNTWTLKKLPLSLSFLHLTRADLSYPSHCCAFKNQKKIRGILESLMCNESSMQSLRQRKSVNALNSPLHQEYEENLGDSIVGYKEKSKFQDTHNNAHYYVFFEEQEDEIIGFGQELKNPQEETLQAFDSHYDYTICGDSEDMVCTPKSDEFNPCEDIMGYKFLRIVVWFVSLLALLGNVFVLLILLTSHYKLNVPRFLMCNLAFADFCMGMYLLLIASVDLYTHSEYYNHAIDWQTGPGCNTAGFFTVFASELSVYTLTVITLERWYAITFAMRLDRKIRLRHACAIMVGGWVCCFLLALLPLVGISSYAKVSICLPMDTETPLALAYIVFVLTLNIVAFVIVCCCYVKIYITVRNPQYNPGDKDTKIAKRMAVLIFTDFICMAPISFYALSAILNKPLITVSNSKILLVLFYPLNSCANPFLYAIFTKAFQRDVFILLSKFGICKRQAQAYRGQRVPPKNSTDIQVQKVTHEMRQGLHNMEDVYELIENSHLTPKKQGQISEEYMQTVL
# How it was run: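 Agonist activity read as cAMP rise via d2/cryptate HTRF competition, 1 h room-temperature detection, in HEK293 cells expressing TSHR. Fifteen-point titrations, each run in triplicate, with a 30 min room-temperature incubation beforehand.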
# [10] = target: Nuclear receptor subfamily 1 group I member 3 (Homo sapiens) (UniProt Q14994); test: qHTS assay to identify small molecule antagonists of the constitutive androstane receptor (CAR) signaling pathway (AID 1224838); settings: HepG2-CYP2B6-hCAR luciferase, CITCO-stimulated, 24 h; series mostly up to 92.4 µM; further: nearly all actives have a fitted effect of over 40% in size
# Chain of Nuclear receptor subfamily 1 group I member 3 (Homo sapiens) (Q14994 whole entry, looked up): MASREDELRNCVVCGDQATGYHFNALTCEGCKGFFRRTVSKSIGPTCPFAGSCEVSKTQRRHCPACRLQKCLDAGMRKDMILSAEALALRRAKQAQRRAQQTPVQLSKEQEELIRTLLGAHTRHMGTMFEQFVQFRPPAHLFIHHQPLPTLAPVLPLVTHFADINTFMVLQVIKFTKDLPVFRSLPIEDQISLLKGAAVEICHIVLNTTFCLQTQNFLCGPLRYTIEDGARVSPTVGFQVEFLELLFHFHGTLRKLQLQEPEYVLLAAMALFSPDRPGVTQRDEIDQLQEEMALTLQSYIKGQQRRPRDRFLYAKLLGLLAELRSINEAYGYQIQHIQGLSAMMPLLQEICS
# How it was run: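 Inhibition of CITCO-driven (50 nM final) CYP2B6 reporter expression is measured in HepG2 cells stably carrying hCAR. Fifteen compound concentrations are applied for 24 h at 37 C, followed by luciferase luminescence.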
# [11] = target: Nuclear receptor subfamily 1 group I member 3 (Homo sapiens) (UniProt Q14994); test: qHTS assay to identify small molecule agonists of the constitutive androstane receptor (CAR) signaling pathway (AID 1224839); settings: HepG2 hCAR CYP2B6-luciferase, agonist mode, 24 h; series mostly up to 92.4 µM; further: nearly all actives have a fitted effect of over 15% in size; further: potency means the concentration at half of the fitted maximal effect
# How it was run: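 A 15-concentration quantitative screen uses HepG2 cells co-transfected stably with human CAR and CYP2B6-2.2kb reporter. Treatment lasts 24 h with 0.75 uM PK11195 final present; ONE-Glo luminescence is the signal.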
# [12] = qHTS assay to identify small molecule antagonists of the estrogen related receptor signaling pathway with the pleiotropic PPARgamma coactivator (PGC) from Tox21 10K library (AID 1224841; call rule not given here; further: actives are mostly falling curves and most rising ones were filed inactive; nearly all actives have a fitted effect of over 50% in size); settings: PGC/ERR reporter cell line, ONE-Glo luciferase, 18 h; series mostly up to 92.4 µM
# How it was run: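 One-Glo luminescence, measured after half an hour at room temperature, quantified reporter output of PGC/ERR cells. These had been plated at 2,000 per well, incubated 6 h, dosed with compounds in DMSO, then kept 18 h at 37 C.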
# [13] = qHTS assay to identify small molecule agonists of the estrogen related receptor signaling pathway with the pleiotropic PPARgamma coactivator (PGC) from Tox21 10K library (AID 1224842); settings: PGC/ERR reporter cell line, luciferase ONE-Glo, 18 h; series mostly up to 92.4 µM; further: nearly all actives have a fitted effect of over 15% in size
# How it was run: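 Luminescence from One-Glo (30 min, room temperature) measured after PGC/ERR cells had 18 h at 37 C with pinned compound (23 nL in DMSO). Cells had been seeded at 2,000 per well and pre-incubated 6 h.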
# [14] = qHTS assay to identify small molecule antagonists of the estrogen related receptor (ERR) signaling pathway - cell viability counter screen (AID 1224818); settings: ERR reporter cell line viability counter screen; series mostly up to 46.1 µM
# How it was run: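 Viability of ERR cells, CellTiter-Fluor fluorescence; 17.5 h compound exposure at 37 C, DMSO vehicle; 30 min reagent incubation at 37 C/5% CO2.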
# [15] = qHTS assay to identify small molecule antagonists of the estrogen related receptor signaling pathway with the pleiotropic PPARgamma coactivator (PGC) cell viability counter screen (AID 1224822); settings: ERR/PGC reporter cell line viability counter screen; series mostly up to 46.1 µM
# How it was run: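 17.5 h compound treatment of PGC/ERR cells at 37 C; readout CellTiter-Fluor fluorescence; run alongside the PGC/ERR antagonist screen to flag cytotoxic compounds.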
Compound,Potency [1],Potency [2],Potency [3],Potency [4],Potency [5],Potency [6],Potency [7],Potency [8],Potency [9],Potency [10],Potency [11],Potency [12],Potency [13],outcome [14],outcome [15]
NC(=S)c1c(Cl)cccc1Cl,inactive,inactive,inactive,inactive,inactive,inactive,inactive,inactive,inactive,,,,,,
C=CC(C)(CCC=C(C)C)OC(=O)c1ccccc1N (stereo unspecified),inactive,inactive,inactive,inactive,,inactive,inactive,,inactive,inactive,inactive,,,,
CCOP(=S)(S)OCC,inactive,inactive,,inactive,33.4 µM (active),inactive,inactive,inactive,inactive,inactive,,inactive,inactive,,
C=CCOCC1CO1 (stereo unspecified),inactive,inactive,,inactive,inactive,inactive,inactive,inactive,inactive,inactive,,inactive,inactive,,
C[C@]12C=CC3=C4CCC(=O)C=C4CC[C@H]3[C@@H]1CC[C@@H]2O,inactive,inactive,,inactive,inactive,inactive,inactive,inactive,,inactive,,,,,
Cc1ncc(C[n+]2csc(CCO)c2C)c(N)n1,inactive,inactive,inactive,inactive,,inactive,inactive,inactive,inactive,inactive,inactive,,,,
NC(=O)CF,inactive,inactive,,inactive,inactive,inactive,inactive,inactive,inactive,inactive,inactive,,,,
O=[N+]([O-])c1cc(Cl)c(Cl)cc1Cl,inactive,inactive,,inactive,inactive,inactive,inactive,,,inactive,inactive,inactive,inactive,,
CC[N+]1(C)CCCC(OC(=O)C(O)(c2ccccc2)c2ccccc2)C1 (stereo unspecified),inactive,inactive,inactive,inactive,,inactive,inactive,inactive,inactive,inactive,,,inactive,,
CC(C)C1(C)N=C(c2ncccc2C(=O)O)NC1=O (stereo unspecified),inactive,inactive,,inactive,inactive,inactive,inactive,inactive,inactive,inactive,inactive,,,,
COc1cc(CC#N)cc(OC)c1OC,inactive,inactive,,inactive,inactive,inactive,inactive,inactive,inactive,inactive,inactive,,,,
CC(C)(C)N(NC(=O)c1ccc(Cl)cc1)C(=O)c1ccccc1,inactive,inactive,inactive,12.1 µM (active),inactive,,8.58 µM (active),inactive,,inactive,,inactive,inactive,,
COc1ccc2c(c1OC)C(=O)O[C@H]2[C@@H]1c2cc3c(cc2CCN1C)OCO3,inactive,inactive,,6.68 µM (active),inactive,,,inactive,inactive,inactive,,,,inactive,inactive
O=C1NC(=O)C(=O)C(=O)N1,inactive,inactive,inactive,inactive,inactive,inactive,inactive,inactive,inactive,,,,,,
C[C@H]1O[C@H](OC2[C@@H](O)[C@@H](O)C(O)[C@H](O)[C@H]2O)[C@@H](N)C[C@@H]1N=C(N)C(=O)O (stereo partly specified),inactive,inactive,inactive,inactive,,inactive,inactive,inactive,inactive,inactive,inactive,,,,
CC(Cc1ccccc1)NCc1ccccc1Cl (stereo unspecified),inactive,inactive,,inactive,inactive,inactive,inactive,inactive,inactive,inactive,26.6 µM (active),,,,
